PubChem BioAssay AID2253 (Southern Research Specialized Biocontainment Screening …, 2010)
About 1,300 (59%) of roughly 2,200 compounds were called active. The set was probably picked from earlier hits. A selection follows. Entries with a potency or affinity are not part of this list. Values without a mark were called inactive. How the calls were made is not given here.

Assay: THP-1 cell cytotoxicity, dose response, cytotoxicity control for Salmonella PhoP regulon inhibitors, S. typhimurium screen hits (AID 2253)
Conditions: THP-1 viability, CellTiter-Glo luminescence, 72 h; series mostly up to 50 µM; viability: at the top concentration

Row | SMILES | viability
1 | CCn1nnc(-c2ccccc2NC(=O)c2ccc(-n3cnnn3)cc2)n1 | 106%
2 | N#Cc1nc(-c2cccs2)oc1NCCCN1CCOCC1 | 104%
3 | CCOc1ccc(/C(O)=C2\C(=O)C(=O)N(CCN(C)C)C2c2cccc(OC)c2OC)cc1Cl (centres undefined) | 91.8%
4 | O=C(CCn1nnc(-c2cccs2)n1)NCc1ccccc1Cl | 92.5%
5 | COc1ccc(C(=O)COc2nc(C)cc(C)c2C#N)cc1 | 87.9%
6 | CCc1nc2cc(Cl)c(Cl)cc2[nH]1 | 94.8%
7 | CC(=O)Nc1c(O)nc(SCC(=O)N2CCN(c3ccc(F)cc3)CC2)[nH]c1=O | 83.5%
8 | O=C(NCCCN1CCCC1=O)c1ccc(Cl)c(NS(=O)(=O)c2ccc(F)cc2)c1 | 104%
9 | CC(C)(C)NC(=O)CSc1nnc(-c2ccncc2)o1 | 94.5%
10 | CC(=O)NCCOc1c(C)cc(S(N)(=O)=O)cc1C | 98.2%
11 | Cn1cccc1CC(=O)N/N=C/C(Cl)=C/c1ccccc1 | 81.8%
12 | CC1(C)CC(=O)c2c(nc3ccccc3c2N)C1 | 83.7%
13 | Cc1cc(C(=O)N2CCN(C/C=C/c3ccccc3)CC2)no1 | 97.7%
14 | CC(CCc1ccccc1)NC(=O)c1ccccc1 (centres undefined) | 92.6%
15 | COCc1cc(C)nc(N2CCc3ccccc32)c1C#N | 96%
16 | COc1ccc(-c2cnn3c(N)c(S(=O)(=O)C(C)(C)C)cnc23)cc1 | 82.9%
17 | Brc1ccc(NC2=Nc3ccccc3CC2)cc1 | 83.7%
18 | COc1cc(C2NC(=O)NC(c3ccccc3)=C2C(C)=O)ccc1OCC(=O)O (centres undefined) | 101%
19 | COc1ccc(S(=O)(=O)n2nc(OC(=O)c3cccs3)cc2N)cc1 | 89% [at 25 µM]
20 | Nc1cc(N)nc(SCC(=O)Nc2ccc3c(c2)OCCCO3)n1 | 87.5%

Row | SMILES | viability
21 | Cc1ccc2cc(C(=O)O)c(C)nc2c1 | 92%
22 | O=C(NCc1cccnc1)c1ccc(Cl)cc1[N+](=O)[O-] | 105%
23 | Cc1cc([N+](=O)[O-])cc2ncccc12 | 99.3%
24 | CCOc1cc(C2C(C(=O)OC)=C(C)N=C3SCCC(=O)N32)ccc1OC(C)=O (centres undefined) | 102%
25 | COc1ccc(Oc2coc3cc(OC(=O)c4cccs4)ccc3c2=O)cc1 | 85.9%
26 | Cc1cc(C)nc(N(C#N)C(C)C(=O)N(C)C)n1 (centres undefined) | 88%
27 | O=C(NC(=Nc1ccccc1)N1CCOCC1)Nc1ccccc1 | 89.8%
28 | Cc1cccnc1N(C(=O)Nc1ccccc1)C1=NCC(C)(C)S1 | 105%
29 | OC(COCc1cccs1)CN1CCN(c2ccccn2)CC1 (centres undefined) | 97.5%
30 | CCCCOC(=O)CCNc1n[nH]c(=O)[nH]c1=O | 95%
31 | Clc1ccc(CNCc2cccs2)cc1Cl | 87.5%
32 | O=C(Cc1cn2ccsc2n1)Nc1ccccc1Oc1ccccc1 | 87.3%
33 | Cc1ccc(S(=O)(=O)NCCC(=O)OCn2nnc3ccccc3c2=O)cc1 | 94.5%
34 | CN(C(=O)/C=C/c1ccccc1)C1CCS(=O)(=O)C1 (centres undefined) | 95.7%
35 | CNC(=O)c1ccc(-c2ccc(F)cc2)s1 | 86%
36 | CCCSc1nc(N2CCCC2)c2c(c1C#N)CC(C)(C)OC2 | 85.5%
37 | C=CCNC(=O)c1ccc(N(C)S(=O)(=O)c2ccc(OC)cc2)cc1 | 94.2%
38 | CC1CN(C(=O)CCc2ccccc2)C(C)CN1C(=O)CCc1ccccc1 (centres undefined) | 93.1%
39 | O=C(c1ccc(Cl)cc1Cl)C1(n2cncn2)Oc2ccccc2C1O (centres undefined) | 89.8%
40 | Cc1ccc(C(=O)NCc2ccc(Cl)cc2)o1 | 92.7%

Row | SMILES | viability
41 | O=[N+]([O-])c1ccc(-c2ccn[nH]2)o1 | 115%
42 | COc1cccc(OC)c1C(=O)NC(=S)Nc1cc(-c2nc3ccccc3[nH]2)ccc1Cl | 93%
43 | CN(c1ccccc1)S(=O)(=O)c1ccc(C(=O)Nc2nnc(-c3ccc(F)cc3)o2)cc1 | 120%
44 | COC(=O)c1c(C(=O)OC)c(-c2cccc(C)c2)n2c1CS(=O)(=O)C2 | 83.7%
45 | CCn1cc(C(C)(C)C)c(C#N)c1NC(C)=O | 85.9%
46 | O=C(Cn1cnc2scc(-c3ccccc3)c2c1=O)N1CCOCC1 | 98.7%
47 | C=CC1=C(C(=O)O)N2C(=O)[C@@H](NC(=O)/C(=N/OCC(=O)O)c3csc(N)n3)[C@H]2SC1 | 105%
48 | CC(C)(C)c1n[nH]c(=S)n(/N=C/c2cccs2)c1=O | 98.4%
49 | Cc1ccsc1/C=N/NC(=O)Cn1cnc2ccccc21 | 85.7% [at 25 µM]
50 | C=CCSC1=Nc2sccc2C2=NC(=O)CN12 | 94.6%
51 | NC(=O)c1oc2ccccc2c1NC(=O)CN1CCCCC1 | 90.4%
52 | O=C(CN1CCCCC1)Nc1cccc2c1OCO2 | 99%
53 | O=c1[nH]c2cc3c(cc2cc1CN(CCc1ccccc1)Cc1nnnn1CC1CCCO1)OCO3 (centres undefined) | 85.9%
54 | CC(C)CNC(=S)NC1CCCC1 | 91.8%
55 | O=C(CN1CCC(NC(=O)c2cccc(F)c2)CC1)NCc1ccccc1F | 101%
56 | Cn1c(SCC(=O)NC(=O)c2cccc([N+](=O)[O-])c2)nnc1-c1ccc(F)cc1 | 102%
57 | CN(C)CCNC(=O)c1ccc(COCC(F)(F)F)cc1 | 116%
58 | Cc1cc([N+](=O)[O-])ccc1NC(=O)Cc1ccc(F)cc1 | 91.8%
59 | COc1ccc(/C=C/C(=O)O)cc1COc1cccc(C)c1 | 89.3%
